Source: PubChem BioAssay
DAT uptake mod: changed hDAT dopamine uptake under cocaine IC80, either direction, primary screen, cocaine antagonist project, cell-based, LLC-PK1 hDAT, [14C]-dopamine uptake, MLSMR; LLC-PK1 hDAT cells, [14C]-dopamine uptake with cocaine IC80; actives deviate in either direction; B-score at 10 µM; actives 1.3% (n = 110,000);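 active = Z score or B-score, a plate-position-corrected score, falls beyond the plate's 99.7% confidence bounds, in either direction; inactive = both scores lie inside the 99.7% bounds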;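 also: scored against the spread of the other compound wells on the same plate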
Target sequence (Q01959 whole entry, looked up): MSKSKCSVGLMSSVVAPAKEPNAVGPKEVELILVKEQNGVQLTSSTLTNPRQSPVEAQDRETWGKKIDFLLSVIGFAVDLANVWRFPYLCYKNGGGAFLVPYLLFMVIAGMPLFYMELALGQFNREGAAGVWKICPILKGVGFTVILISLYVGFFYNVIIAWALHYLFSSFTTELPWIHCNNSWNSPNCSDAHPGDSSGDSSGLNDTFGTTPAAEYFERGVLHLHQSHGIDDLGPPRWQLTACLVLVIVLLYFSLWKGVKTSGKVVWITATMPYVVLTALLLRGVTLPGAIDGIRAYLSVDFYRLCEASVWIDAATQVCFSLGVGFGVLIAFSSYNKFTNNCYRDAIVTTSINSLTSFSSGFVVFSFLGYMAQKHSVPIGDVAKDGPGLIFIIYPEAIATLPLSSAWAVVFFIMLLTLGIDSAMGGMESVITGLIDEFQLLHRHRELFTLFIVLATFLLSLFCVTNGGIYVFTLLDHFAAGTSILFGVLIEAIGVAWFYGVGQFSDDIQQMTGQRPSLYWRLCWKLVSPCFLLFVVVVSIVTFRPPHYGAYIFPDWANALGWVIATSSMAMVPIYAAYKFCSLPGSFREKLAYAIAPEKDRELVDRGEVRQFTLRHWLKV
FAK blocker: FAK kinase inhibitors, primary screen, biochemical; Focal adhesion kinase 1 (Homo sapiens), Q05397; biochemical FAK kinase activity assay; inhibition, %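 (tested at 7 µM)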; actives 0.84% (n = 97,000); AID 727, 2007; in the data active = inhibition above about 19%;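 also: 0% = DMSO and 100% = reference compound high control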
CD11b adhes enh: enhancers of CD11b/CD18 adhesion to fibrinogen, primary screen, K562 cells, luminescence; actives 0.07% (n = 93,000); activation, % at 10 µM; ATPlite luminescence; AID 1499, 2009; Integrin beta-2 (Homo sapiens) + Integrin alpha-M (Homo sapiens), P05107+P11215;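 active = 10 µM primary screen giving 50% or more activity, confirmed by 40% or more on retest at that dose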
D1 mod: D1 CRE-luciferase signal change, two-sided – cell-based, HEK293 D1, dopamine EC30, D1 allosteric modulator project, primary screen | B-score at 10 µM | dopamine EC30 potentiation; actives deviate in either direction | actives 5.9% (n = 58,000);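 active = luminescence count or its row- and column-corrected plate score outside the 99.7% band of the plate's sample wells, on either side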
PTK2B oligo ant: antagonists of Pyk2 self-association, primary screen, Q293 cells, FERM NanoBiT luminescence, HTS; Protein-tyrosine kinase 2-beta (Homo sapiens), Q14289; stronger effect = lower value; z-score (the deposit names both 25 µM and 10 µM); actives 0.83% (n = 99,000); AID 1347419, 2020;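 active = Z-score of -3 or lower, scaled per plate to the spread of control and sample wells; inactive = z-score above -3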;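 also: negative z-score means lost luminescence so less FERM oligomerization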
CD11b adhes inh: inhibitors of CD11b/CD18 adhesion to fibrinogen, primary screen, K562 cells, luminescence; ATPlite luminescence; Mn2+ added to activate the integrin; inhibition, % at 10 µM; actives 0.54% (n = 93,000); AID 1497, 2009;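 active = primary inhibition of 50% or more at 10 µM, then 40% or more on retest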
D1 PAM confirm: D1 receptor positive allosteric modulators, retest, confirmation, cell-based, HEK293 D1, CRE-luciferase, duplicate; actives 88% (n = 2,200); luminescence at 10 µM; AID 642, 2007; shares compounds with D1 mod; dopamine EC30 potentiation; stronger effect = higher value;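 active = luminescence in either of two replicates above the same-plate mean plus 3 SD of the low-dose dopamine control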
D1 ag no DA: D1 receptor agonism without dopamine, confirmation, mechanism study for D1 allosteric modulator project, cell-based, HEK293 D1, CRE-luciferase, secondary assay 1; luminescence at 10 µM; luminescence, no dopamine; stronger effect = higher value; actives 0.8% (n = 1,900); shares compounds with D1 mod; AID 646, 2007; in the data active = luminescence above about 3900
Isoprot counter: counter-screen for D1 modulators: isoproterenol response in HEK293 cells; calls only at 10 µM; HEK293 D1 CRE-luciferase, isoproterenol EC30 counter-screen; actives 63% (n = 2,200); shares compounds with D1 mod;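 active = luminescence in either replicate above plate mean of wells with a partly effective reference agonist dose plus 3 SD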;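 also: isoproterenol raises cAMP through native beta-adrenoceptor Gs so signal bypasses D1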
* marks the source's active call; other numbers are inactive results; i = inactive; · = not tested or not shown; + = active, no number. Shown is part of a subset that was picked to be rich in hits.

SMILES	DAT uptake mod	FAK blocker	CD11b adhes enh	D1 mod	PTK2B oligo ant	CD11b adhes inh	D1 PAM confirm	D1 ag no DA	Isoprot counter
Cc1ccc(CNc2oc(-c3ccco3)nc2C#N)cc1	·	5	·	27*	·	·	18284*	1756	+
N#CCSc1ncnc2sc3c(c12)CCC3	-0.8	3	-2	4.9*	-0.87	-16	12888*	1696	i
CCCc1nnc2n1N=C(c1ccc(OC)c(OC)c1)CS2	1.6	-2	·	26*	0.7	·	22008*	·	+
CCN(CC)c1nc(C#N)nc(N(CC)CC)n1	-0.0025	·	-7	14*	1.2	45	15976*	1596	+
CCCCOC(=O)/C(=C\c1ccc([N+](=O)[O-])o1)NC(=O)c1ccccc1	0.0077	0	·	·	1.4	·	·	·	·
CCCc1[nH]nc2c1C(c1cccc(OC(=O)c3ccco3)c1)C(C#N)=C(N)O2 (configuration not stated)	-0.0056	-2	1	2.6	0.7	-31	·	·	·
COc1ccc(/C=N/n2cnnc2SCCO)cc1OC	-1.1	-2	1	2.6*	0.75	-3	14424*	1384	+
CCn1nc(NC(=O)c2ccncc2)c2cc3ccccc3nc21	0.99	0	-2	11*	-0.73	-20	15352*	1464	+
COc1ccc(OC)c(C2CC(=O)c3c([nH]c(C(=O)OC(C)C)c3C)C2)c1 (configuration not stated)	-0.12	0	-4	2.8*	·	39	9020*	2012	+
Cc1cc2n(n1)C(c1ccccc1Cl)Nc1ccccc1-2 (configuration not stated)	-0.062	3	-1	14*	0.18	-9	16788*	1488	+
CSc1ccc(CN(C)CC(=O)Nc2cccc(Br)c2)cc1	·	·	2	·	·	56	·	·	·
C/C=C/Cn1c(SCc2ccc(C)cc2)nc2c1c(=O)[nH]c(=O)n2C	0.72	-3	-3	12*	-0.03	-10	26548*	1688	+
COC(=O)Nc1ccc(NC(C)=O)cc1	0.13	-7	-2	-0.5	1.1	-8	·	·	·
COCc1nnc(NS(=O)(=O)c2ccc(Br)cc2)s1	-1.7	0	-6	-1.3	0.35	1	·	·	·
COc1cccc(-n2c(SC)nnc2-c2cnccn2)c1	-0.36	-3	·	14*	0.94	·	5740	1548	i
CCOC(=O)c1c(C)nc(-c2ccccc2)nc1N	0.59	2	-3	4.1*	-0.24	-8	8680*	1600	+
Cc1cc(C)c2nc(N3CCCN(C(=O)c4cnccn4)CC3)c(C#N)cc2c1	0.76	2	1	-0.25	0.77	-2	·	·	·
CCS(=O)(=O)n1nc(-c2ccc(Cl)cc2)nc1N	0.042	·	4	5*	·	16	8932*	1784	+
CCCCC(=O)NC(=S)Nc1cccc(NC(=O)c2ccco2)c1	·	·	-5	·	·	3	·	·	·
Cc1ccc(C(=O)Nc2nc(=O)n(C(=O)CC(C)C)s2)cc1	-0.098	0	-9	·	-0.39	70	·	·	·
c1ccc2c(N3CCCC3)nc(-c3ccncc3)nc2c1	1.1	-1	·	9.2*	-0.9	·	18800*	1668	+
Cc1ccc(N2C(=O)CC2(C#N)c2ccc(OCc3ccccc3)cc2)cc1 (configuration not stated)	0.25	-1	0	·	-0.93	8	·	·	·
CCOC(=O)N1CCN(C(=O)C2CCCN(S(=O)(=O)c3cccnc3)C2)CC1 (configuration not stated)	-0.79	-2	3	0.14	·	-7	·	·	·
CCOC(=O)c1sc(=S)n(CC)c1N	-0.4	·	-4	5.1*	-0.15	-24	10812*	1584	i
Cc1ccc(C)c(SCC(=O)Nc2cc(C)nn2-c2ccc(F)cc2)c1	·	·	1	·	·	2	·	·	·
SMILES	DAT uptake mod	FAK blocker	CD11b adhes enh	D1 mod	PTK2B oligo ant	CD11b adhes inh	D1 PAM confirm	D1 ag no DA	Isoprot counter
CCOC(=O)c1c(NC(=O)Cn2cnc3scc(-c4ccc(C)cc4)c3c2=O)sc(C)c1C	·	·	91	·	·	-6	·	·	·
COc1ccc(C2=Nn3c(nnc3-c3cccnc3)SC2)cc1	-0.42	-6	·	5.6*	-0.45	·	10056*	1736	+
CSc1ccc(C2Nc3ccccc3-c3cc(C)nn32)cc1 (configuration not stated)	0.042	5	0	0.94	-1.1	2	·	·	·
CC(C)CN(CC(C)C)C(=O)C12CCC(C)(C(=O)C1)C2(C)C (configuration not stated)	0.027	1	·	-0.18	0.06	·	·	·	·
CCOC(=O)c1[nH]cnc1C(=O)Nc1ccncc1	-0.04	4	-1	13*	0.42	10	14788*	1588	+
O=C(CSc1ncnc2c1oc1ccccc12)Nc1ccccc1F	0.087	-47	-1	0.62	·	1	·	·	·
CCOC(=O)c1c(C)nc2c(C)cccn12	-0.012	-1	-4	·	-0.18	-14	·	·	·
Cc1cc(NC(=O)COc2nnc(-c3ccccc3)c3ccccc23)no1	0.48	-2	1	5.5*	0.15	38	6684*	1432	i
CCOC(=O)c1c(C)oc2cc(Br)c(O)c(Br)c12	0.36	·	-3	7.9*	·	23	9840*	1808	i
CCOC(=O)c1cccc(NC(=O)Cn2cnc3c2c(=O)n(C)c(=O)n3C)c1	0.45	2	5	-0.002	3.1	-18	·	·	·
Cc1ccc(-n2c(-c3ccco3)nc3nc4ccccc4nc32)cc1F	·	-1	-1	·	-0.27	-2	·	·	·
c1ccc(Cn2nnc(CNc3ccccc3)c2-c2c(CNc3ccccc3)nnn2Cc2ccccc2)cc1	-0.072	·	·	·	·	·	·	·	·
CCSc1nnnn1-c1ccccc1	-0.99	1	-1	·	-0.21	3	·	·	·
O=c1cc(CO)oc(CN2CCN(c3ccccc3)CC2)c1O	-0.68	-3	-2	3.1*	0.06	9	7092	1768	i
